Values joined by “and” are separate entries in the source; they are usually repeats but may differ in a detail not shown here. Identical values can stand only once. Results filed as inconclusive are left out. Where a structure was tested more than once in an assay, its records may differ in their call. Active and inactive are the calls of the source. The calls were made as follows, unless noted: active = hit-call score of the fitted dose curve at least 0.9, where 1 is the maximum; inactive = score below 0.9.
Assays:
[1] = UKN2_HCS_IMR90_cell_viability: Viability Assessment in the University of Konstanz (UKN) Leist Lab Neural Crest Cell Migration Assay in human induced IMR90 Pluripotent Stem Cells (UKN2) (AID 2284233);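 also: cells exposed to compound for 24 h after a 24 h migration phase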
In short: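 Viability read as calcein-AM fluorescence by high-content imaging, Hoechst co-stain, 30 min. Human iPSC (IMR90) neural crest cells had migrated 24 h into stopper-defined gaps before 24 h chemical exposure. Fitted bidirectionally relative to DMSO.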

[2] = CCTE_Mundy_HCI_Cortical_NOG_NeuronCount: CCTE's Neurite Outgrowth Assay in rat cortical cells for Neuron Count, Mundy Lab (AID 2284236; active = hit-call score of the fitted dose curve at least 0.9, where 1 is the maximum;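 also: neurons counted by imaging betaIII-tubulin and Hoechst stained cortical cells; cells exposed to compound for about 48 hours before fixation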)
In short: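 Read-out: neuron number by high-content imaging of betaIII-tubulin (Alexa Fluor-488) and Hoechst-labelled rat primary cortical cells.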

[3] = CCTE_Mundy_HCI_Cortical_NOG_BPCount: CCTE's Neurite Outgrowth Assay in rat cortical cells for Branch Point Count, Mundy Lab (AID 2284237);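 as to AC50: branch points counted about two days after chemical exposure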
In short: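 Measured 50.33 h after dosing, this morphology endpoint uses rat primary cortical cultures labelled for betaIII-tubulin. Branch points are quantified by high-content imaging, with DMSO as negative control and baseline.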

[4] = read-out: Collagen I, COL1A1 (gene 1277); experiment: BSK_MyoF_CollagenI: BioMAP Diversity Plus: MyoF Assay for Collagen I Biomarker Activity (AID 2284238); settings: primary human lung fibroblasts
In short: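 Lung fibroblasts (human primary) dosed, 24 h; Collagen I by ELISA; positive-direction fit vs DMSO control. Parallel SRB total-protein staining (0.1% SRB, 10% TCA fixation, 560 nm) flags overt cytotoxicity.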

[5] = read-out: Collagen III, COL3A1 (gene 1281); experiment: BSK_MyoF_CollagenIII: BioMAP Diversity Plus: MyoF Assay for Collagen III Biomarker Activity (AID 2284239); settings: primary human lung fibroblasts
In short: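 ELISA read-out of collagen III from human lung fibroblasts after 24 h of chemical treatment. The DMSO control served as negative control and baseline, with values fitted in the positive direction.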

[6] = CCTE_Mundy_HCI_hNP1_Casp3_7: CCTE's Caspase-Glo 3/7 Assay in human neuroprogenitor cells for Apoptosis, Mundy Lab (AID 2284240)
In short: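 Luminescent caspase-3/7 readout, 26.5 h post-dose, in human neural progenitor cells from WA09 embryonic stem cells. Cells grew 40–44 h at 37 °C, 5% CO2 before chemical addition. Activity analysed as signal increase over DMSO baseline.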

[7] = CCTE_Mundy_HCI_hNP1_CellTiter: CCTE's Cell Titer-Glo 2 Assay in human neuroprogenitor cells for Viability, Mundy Lab (AID 2284241; active = hit-call score of the fitted dose curve at least 0.9, where 1 is the maximum;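 as to AC50: a hit is a drop in ATP luminescence versus DMSO meaning reduced viability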)
In short: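 Viability read as luminescent ATP content (CellTiter-Glo, 30 min room temperature) twenty-four hours after dosing, relative to DMSO. Cells: WA09-derived hNP1 neuroprogenitors on poly-L-ornithine/laminin, plated 40 to 44 hours before chemical.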

[8] = CCTE_Mundy_HCI_Cortical_Synap_Neur_Matur_NeuronCount: CCTE's Synaptogenesis and Neurite Maturation Assay in rat cortical cells for Neuron Count, Mundy Lab (AID 2284242; active = hit-call score of the fitted dose curve at least 0.9, where 1 is the maximum;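 as to AC50: hits reduce neuron count versus DMSO baseline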)
In short: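 Neuron counts come from automated high-content imaging of Hoechst nuclei and MAP2/synaptophysin immunostaining at DIV 12, with loss of signal judged against DMSO. Cultures of rat cortical cells had glial growth arrested by AraC at DIV 5; chemical exposure began DIV 7.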

[9] = read-out: Interleukin 17F (IL17F), IL17F (gene 112744); experiment: BSK_BT_xIL17F: BioMAP Diversity Plus: BT Assay for Interleukin 17F (IL17F) Biomarker Activity (AID 2284243); settings: primary human B cells with PBMC
In short: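 Compound was added to co-cultures of human B cells and PBMC. After 24 hours, IL-17F released into the medium was measured with LumineX xMAP technology. Responses were then fitted upward relative to DMSO.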

[10] = read-out: Actin alpha 1 (ACTA1), ACTA1 (gene 58); experiment: BSK_MyoF_ACTA1: BioMAP Diversity Plus: MyoF Assay for Actin alpha 1 (ACTA1) Biomarker Activity (AID 2284244); settings: primary human lung fibroblasts
In short: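 alpha-SMA levels read by ELISA against DMSO baseline, 24 h post-dose, in primary human lung fibroblasts. Parallel cultures stained with 0.1% SRB after 10% TCA fixation (560 nm) to flag overt cytotoxicity.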

[11] = read-out: Interleukin 2 (IL2), IL2 (gene 3558); experiment: BSK_BT_xIL2: BioMAP Diversity Plus: BT Assay for Interleukin 2 (IL2) Biomarker Activity (AID 2284245); settings: primary human B cells with PBMC
In short: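 Secreted IL-2 was read by Luminex xMAP from B cells co-cultured with PBMC (human primary) 24 h post-dosing; activity was analysed as gain of signal relative to DMSO vehicle.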

[12] = read-out: Basic fibroblast growth factor (bFGF), FGF2 (gene 2247); experiment: BSK_MyoF_bFGF: BioMAP Diversity Plus: MyoF Assay for Basic fibroblast growth factor (bFGF) Biomarker Activity (AID 2284246); settings: primary human lung fibroblasts
In short: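 bFGF was measured by ELISA in primary human lung fibroblasts 24 h after chemical addition. Signal was analysed as positive-direction change relative to DMSO baseline.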

[13] = read-out: Collagen IV, COL4A1 (gene 1282); experiment: BSK_MyoF_CollagenIV: BioMAP Diversity Plus: MyoF Assay for Collagen IV Biomarker Activity (AID 2284247); settings: primary human lung fibroblasts
In short: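 Collagen IV quantified by ELISA in human lung fibroblast cultures 24 h after chemical treatment, with DMSO as baseline. Parallel SRB staining (0.1% SRB after TCA fixation, 560 nm) flags overt cytotoxicity.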

[14] = read-out: Plasminogen activator inhibitor-1 (PAI1), SERPINE1 (gene 5054); experiment: BSK_MyoF_PAI1: BioMAP Diversity Plus: MyoF Assay for Plasminogen activator inhibitor-1 (PAI1) Biomarker Activity (AID 2284256); settings: primary human lung fibroblasts;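 also: PAI-1 protein level measured by ELISA in fibroblast cultures; PAI-1 read 24 h after compound addition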
In short: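 Primary human lung fibroblasts are dosed and incubated 24 h. PAI-1 is then measured by ELISA, while parallel cultures undergo SRB staining for overt cytotoxicity. Increases over DMSO define activity.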

[15] = read-out: Interleukin-8 (IL8), CXCL8 (gene 3576); experiment: BSK_MyoF_IL8: BioMAP Diversity Plus: MyoF Assay for Interleukin-8 (IL8) Biomarker Activity (AID 2284261); settings: primary human lung fibroblasts
In short: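 IL-8 levels were measured by ELISA in human lung fibroblasts harvested 24 h after compound addition. Responses were analysed as gain of signal over the DMSO baseline.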

Decorin, DCN (gene 1634) = experiment: BSK_MyoF_Decorin: BioMAP Diversity Plus: MyoF Assay for Decorin Biomarker Activity (AID 2284265); settings: primary human lung fibroblasts
In short: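 Compound is added to lung fibroblast cultures; cells incubate 24 h; decorin is then measured by ELISA; the response is analysed upward against DMSO controls.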

[16] = BSK_MyoF_SRB: Viability Assessment in the BioMAP Diversity Plus: MyoF Assay (AID 2284267); settings: primary human lung fibroblasts;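 also: total protein by SRB absorbance in parallel cultures as cytotoxicity measure; cells assessed 24 h after compound addition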
In short: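 Cytotoxicity read-out: after 10% TCA fixation, parallel human lung fibroblast cultures were stained with 0.1% SRB at 24 h post-dosing and read at 560 nm; DMSO served as baseline.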

[17] = UKN4_HCS_LUHMES_cell_viability: Viability Assessment in the University of Konstanz (UKN) Leist Lab Neurite Outgrowth Assay in human LUHMES cells (UKN4) (AID 2284232)
In short: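 Viability was read by high-content imaging of calcein-AM/H-33342-stained cells after 24 h toxicant exposure, staining included. Cells: human LUHMES on day 2 of dopaminergic differentiation, dosed shortly after attachment; DMSO baseline, bidirectional curve fitting.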

Measured: AC50

CN(C)[C@@H]1C(=O)C(C(N)=O)=C(O)[C@@]2(O)C(=O)C3=C(O)c4c(O)cccc4[C@@](C)(O)[C@H]3[C@H](O)[C@@H]12
active: [1] 90 µM | [2] 76.9 µM | [6] 25.2 µM | [8] 86.1 µM
inactive: [3] | [4] | [5] | [7] | [9] | [10] | [11] | [12] | [13] | [14] | [15] | Decorin, DCN (gene 1634) | [16]

S=C1NCCN1
inactive: [3] | [6] | [7] | [8]

CCCCSP(=O)(SCCCC)SCCCC
inactive: [1]
active: [2] 86.4 µM and 68.4 µM | [3] 84.4 µM and 76 µM | [6] 35.8 µM and 32.8 µM | [7] 66.9 µM | [8] 86 µM and 24.4 µM

CC(=NC#N)N(C)Cc1ccc(Cl)nc1
inactive: [17] | [1] | [2] | [3] | [6] | [7]

CSC1=N[C@@](C)(c2ccccc2)C(=O)N1Nc1ccccc1
inactive: [2] | [3] | [6] | [7]

CCCSP(=O)(OCC)Oc1ccc(Br)cc1Cl (configuration not stated)
inactive: [2] | [3] | [6] | [7] | [8]

COP(=O)(OC)C(O)C(Cl)(Cl)Cl (configuration not stated)
active: [6] 15.5 µM | [8] 50 µM
inactive: [3] | [7]

CC[C@H](C)[C@H]1O[C@]2(C=C[C@@H]1C)C[C@@H]1C[C@@H](C/C=C(\C)[C@@H](O[C@H]3C[C@H](OC)[C@@H](O[C@H]4C[C@H](OC)[C@@H](NC)[C@H](C)O4)[C@H](C)O3)[C@@H](C)/C=C/C=C3\CO[C@@H]4[C@H](O)C(C)=C[C@@H](C(=O)O1)[C@]34O)O2
active: [17] 1.76 µM | [1] 3.1 µM and 3.81 µM | [2] 1.23 µM and 1.7 µM | [3] 883 nM and 1.53 µM | [6] 14.3 µM and 3.62 µM | [7] 1.3 µM | [8] 672 nM and 1.14 µM

CCCSP(=O)(OCC)SCCC
active: [8] 3.79 µM
inactive: [1] | [2] | [3] | [6] | [7] | [8]

CON=C(C(=O)OC)c1ccccc1CON=C(C)c1cccc(C(F)(F)F)c1
active: [1] 50 µM | [2] 1.78 µM | [3] 929 nM | [6] 50 µM | [7] 50 µM | [8] 0.293 µM

COP(=O)(NC(C)=O)SC (configuration not stated)
inactive: [3] | [6] | [7] | [8]

CCOP(=O)(NC(C)C)Oc1ccc(SC)c(C)c1 (configuration not stated)
inactive: [1] | [2] | [3] | [6] | [8]
active: [7] 51 µM

CCOP(=S)(OCC)Oc1cc(C)nc(C(C)C)n1
active: [3] 110 nM
inactive: [6] | [8]

CCOP(=O)(SC(C)CC)N1CCSC1=O (configuration not stated)
inactive: [3] | [6] | [7]
